Inconclusive results are not listed. For some assays here: Measured potencies and affinities stand elsewhere. The source made the active and inactive calls. Unless noted, no rule for the calls is given here.
Experiments:
[1] = biological target: ATP-dependent translocase ABCB1 (Homo sapiens) (UniProt P08183); experiment: MDR1 (ABCB1) efflux transporter inhibition, cell-based (AID 377; in the data active = fluorescence slope change above about 50%); conditions: MDR1-expressing cells, fluorescent substrate accumulation slope; stronger effect = higher value; concentration not given here
Sequence of ATP-dependent translocase ABCB1 (Homo sapiens) (P08183 whole entry, looked up): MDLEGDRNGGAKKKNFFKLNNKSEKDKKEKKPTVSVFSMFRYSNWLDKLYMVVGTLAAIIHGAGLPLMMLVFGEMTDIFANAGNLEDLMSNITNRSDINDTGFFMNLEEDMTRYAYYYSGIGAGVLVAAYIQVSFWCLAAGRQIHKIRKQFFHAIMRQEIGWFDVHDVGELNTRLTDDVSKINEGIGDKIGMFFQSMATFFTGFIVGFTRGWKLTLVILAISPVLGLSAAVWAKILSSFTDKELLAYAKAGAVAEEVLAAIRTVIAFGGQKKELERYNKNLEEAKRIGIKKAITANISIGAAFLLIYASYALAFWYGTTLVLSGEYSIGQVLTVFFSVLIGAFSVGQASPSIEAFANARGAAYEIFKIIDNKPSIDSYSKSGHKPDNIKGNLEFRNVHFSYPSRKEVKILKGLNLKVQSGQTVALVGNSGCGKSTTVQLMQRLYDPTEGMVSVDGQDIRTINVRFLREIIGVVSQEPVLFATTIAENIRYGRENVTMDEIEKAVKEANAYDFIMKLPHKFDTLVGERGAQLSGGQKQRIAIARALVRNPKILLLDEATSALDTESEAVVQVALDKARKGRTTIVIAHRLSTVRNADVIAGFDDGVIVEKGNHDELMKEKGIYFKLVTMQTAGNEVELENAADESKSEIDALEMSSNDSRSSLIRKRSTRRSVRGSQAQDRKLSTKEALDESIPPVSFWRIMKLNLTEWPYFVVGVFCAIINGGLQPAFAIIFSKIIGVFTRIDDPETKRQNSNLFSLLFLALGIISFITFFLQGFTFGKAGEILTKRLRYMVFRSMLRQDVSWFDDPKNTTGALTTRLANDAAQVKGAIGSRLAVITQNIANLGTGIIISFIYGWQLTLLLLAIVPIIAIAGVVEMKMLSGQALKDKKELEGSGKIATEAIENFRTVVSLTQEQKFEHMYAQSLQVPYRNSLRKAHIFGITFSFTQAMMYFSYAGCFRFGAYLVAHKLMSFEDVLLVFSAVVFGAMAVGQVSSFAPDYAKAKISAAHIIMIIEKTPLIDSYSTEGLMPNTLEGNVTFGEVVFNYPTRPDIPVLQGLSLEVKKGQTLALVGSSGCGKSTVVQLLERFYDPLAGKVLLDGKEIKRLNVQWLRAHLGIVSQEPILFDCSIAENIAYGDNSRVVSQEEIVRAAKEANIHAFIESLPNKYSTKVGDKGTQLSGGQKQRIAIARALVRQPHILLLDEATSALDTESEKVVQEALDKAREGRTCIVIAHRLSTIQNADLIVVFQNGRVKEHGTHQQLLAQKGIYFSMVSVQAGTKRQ

[2] = polyglutamine-triggered caspase-3 activation inhibitors, cell-based (AID 1583); conditions: polyglutamine-induced caspase-3 activation, cell assay; stronger effect = higher value;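 tested at 10 µM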
[3] = suppressors of polyQ aggregation in yeast, 75Q-TubU reporter (AID 1593); conditions: Yeast 75Q polyglutamine aggregation reporter
[4] = rescue of polyQ-huntingtin neuronal dysfunction in worms, whole organism, C. elegans mechanosensory neurons, N-terminal huntingtin (AID 1599); conditions: touch response, stronger effect = higher value
[5] = inhibitors of mitochondrial cytochrome c release, biochemical, purified mitochondria (AID 1603); conditions: stronger effect = lower value;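 also: mouse liver mitochondria challenged with calcium chloride; signal normalized to the plate average as 100%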
[6] = inhibitors of polyQ protein aggregation (AID 1604); conditions: polyglutamine-induced protein aggregation inhibition assay; stronger effect = higher value; tested at 2.5 µM
[7] = enhancers of glutamate uptake in motor neurons, MN-1 cell line (AID 1612); conditions: MN-1 motor neuron cells, stronger effect = higher value;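 also: tested at 1 µM final; 0% = mean of DMSO vehicle wells on each plate; positive means more glutamate uptake than control and negative means less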
[8] = reducers of polyQ inclusions in PC12 cells, cell-based, NGF-treated PC12, GFPQ80 (AID 1614); conditions: PC12 NGF-treated GFP-polyQ80 inclusion reduction;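 also: lower means fewer inclusions and 0 means no inclusions at all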
[9] = suppressors of polyglutamine aggregation in yeast, 75Q-TubH (AID 1616); conditions: S. cerevisiae 75Q-TubH polyglutamine aggregation suppression; stronger effect = higher value
[10] = hESC survival regulators, cell-based (AID 493140); conditions: human embryonic stem cell survival screen; stronger effect = higher value;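 also: cells exposed to compounds for four days before counting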

Structure (SMILES)	fluorescence slope change [1]	inhibition [2] [%]	score [3]	rescue above control [4]	cytochrome c release ratio [5]	inhibition of aggregation [6] [%]	glutamate uptake change [7] [%]	inclusion score [8]	aggregation suppression score [9]	survival [10]
CCOc1ccc(NC(C)=O)cc1	5.5% (inactive)	-10.9	0.84	-2.44	0.87	-59.3	-13.8	1.5	0.296	8.75 (inactive)
CCn1cc(C(=O)O)c(=O)c2cc(F)c(N3CCNCC3)nc21	3.6% (inactive)	-8.5	1.5	0.62	0.92	-1.85	-7.7	2	1.11	13.2 (inactive)
CN1CCOC(c2ccccc2)c2ccccc2C1 (configuration not stated)	5.9% (inactive)	4.24	1.08	-6.88	0.83	74.7	0.43	1.5	1.44	21.3 (inactive)
C=CCSCC1Nc2cc(Cl)c(S(N)(=O)=O)cc2S(=O)(=O)N1 (configuration not stated)	–	-19.5	0.96	4.12	0.99	-7.48	-15.5	2	0.983	6.42 (inactive)
O=C1c2ccccc2C(=O)C1c1ccccc1	–	16.8	0.9	2.74	0.89	3.03	6.38	2	0.588	8.58 (inactive)
CC1=C(C(=O)O)N2C(=O)[C@@H](NC(=O)[C@H](N)c3ccc(O)cc3)[C@H]2SC1	–	-20.4	1.38	2.74	0.96	74.6	-6.33	2.5	1.47	5 (inactive)
CCN(CC)C(=O)N1CCN(C)CC1	25.5% (inactive)	14.8	1.32	-3.55	0.61	85.9	-11.4	2	1.44	18.8 (inactive)
CCN(CCCCOC(=O)c1ccc(OC)c(OC)c1)C(C)Cc1ccc(OC)cc1 (configuration not stated)	-44.1% (inactive)	24.4	1.51	1.7	0.92	65.1	1.65	2	1.35	13.9 (inactive)
Cc1ncc([N+](=O)[O-])n1CCO	22.4% (inactive)	-3.1	1.16	22.1	0.97	58.7	20.8	2	0.969	10.8 (inactive)
NS(=O)(=O)c1cc(C(=O)O)c(NCc2ccco2)cc1Cl	19.9% (inactive)	10.9	1.37	-8.35	0.82	3.24	-10.7	2	0.957	10.1 (inactive)
CC[C@]12CCCN3CCc4c(n(c5ccccc45)C(=O)C1)[C@@H]32	12.1% (inactive)	11.5	1.49	15.2	1.06	76	-6.74	2	1.73	2 (inactive)
CS(=O)(=O)c1ccc([C@@H](O)[C@@H](CO)NC(=O)C(Cl)Cl)cc1	–	-7.88	0.79	-0.62	0.72	100	16.7	2	0.726	14.4 (inactive)
Cc1cccc(N(C)C(=S)Oc2ccc3ccccc3c2)c1	–	-3.4	-1.43	-1.37	0.96	57.4	-6.25	2	0.257	27.3 (inactive)
CCCCN(CCCC)CCCOC(=O)c1ccc(N)cc1	85.2% (active)	5.65	1.13	-6.3	0.76	39.2	-0.54	2	1.28	2.17 (inactive)
Nc1cc(-c2ccncc2)c[nH]c1=O	8.3% (inactive)	-0.86	1.14	4.19	0.91	17.8	12.5	2	1.17	2.67 (inactive)
CCn1cc(C(=O)O)c(=O)c2cnc(N3CCCC3)nc21	55.2% (active)	-13.1	0.98	7.28	1.33	85.9	-9.95	2	1.27	4.5 (inactive)
OCC(O)CN1CCN(c2ccccc2)CC1 (configuration not stated)	54.1% (active)	9.99	1.44	10.9	0.72	68.2	0.23	2	1.04	19.2 (inactive)
CC(N)CCCC(C)(C)O (configuration not stated)	–	23.3	1.12	-5.82	0.68	19.1	-4.36	2	1.46	21.5 (inactive)
O=C(O)CCC(=O)c1ccc(-c2ccccc2)cc1	81% (active)	1.96	-0.44	4.61	1	18.2	6.02	2	-0.185	32.7 (inactive)
Cc1ccccc1OCC(O)CO (configuration not stated)	59.3% (active)	20.6	1.31	-6.62	1.09	70.4	18.9	2	1.74	11.9 (inactive)
COc1cc(NS(=O)(=O)c2ccc(N)cc2)nc(OC)n1	–	1.07	1.14	-2.33	0.86	67.5	-20.2	2	1.32	3.33 (inactive)
CCCCC1(COC(=O)CCC(=O)O)C(=O)N(c2ccccc2)N(c2ccccc2)C1=O	4.7% (inactive)	9.48	1.11	9.03	1.09	57.1	-2.57	2	0.747	3.58 (inactive)
Nc1ccc(S(=O)(=O)Nc2nccs2)cc1	–	6.1	1.37	-1.24	0.85	66.2	13.7	2	1.31	23.3 (inactive)
NC(=O)NC1NC(=O)NC1=O (configuration not stated)	–	2.28	1.2	-1.57	0.93	74.6	-8.53	2	0.815	26.8 (inactive)

Structure (SMILES)	fluorescence slope change [1]	inhibition [2] [%]	score [3]	rescue above control [4]	cytochrome c release ratio [5]	inhibition of aggregation [6] [%]	glutamate uptake change [7] [%]	inclusion score [8]	aggregation suppression score [9]	survival [10]
CCN1CCCC(OC(=O)C(c2ccccc2)c2ccccc2)C1 (configuration not stated)	–	7.55	1.33	-11.5	1.06	23.6	7.33	1.5	1.15	12 (inactive)
Nc1nc2c(c(=O)[nH]1)N(C=O)C(CNc1ccc(C(=O)N[C@@H](CCC(=O)O)C(=O)O)cc1)CN2 (some centres not stated)	–	16.8	2.89	-4.97	1.12	35	-0.12	1.5	2.31	8.17 (inactive)
CCN(CC)CCOC(=O)C(Cc1cccc2ccccc12)CC1CCCO1 (configuration not stated)	91.9% (active)	-17.5	1.25	1.39	1.11	22.2	-20.3	2	1.03	5.33 (inactive)
Cc1ccc(C(=O)c2ccc(CC(=O)O)n2C)cc1	69.6% (active)	3.78	1.04	-3.75	1.04	23.8	12.3	2	0.801	3.83 (inactive)
COc1ccc2cc3[n+](cc2c1OC)CCc1cc2c(cc1-3)OCO2	–	-15.4	0.32	10.8	0.96	65.2	15.2	2	0.27	0.5 (inactive)
Cc1cc(C)nc(NS(=O)(=O)c2ccc(N)cc2)n1	–	5.54	1.45	-12.8	1.13	22.2	2.45	2	1.21	3.75 (inactive)
CC(=O)N(O)CCCCCNC(=O)CCC(=O)N(O)CCCCCNC(=O)CCC(=O)N(O)CCCCCN	–	-1.64	0.93	-3.69	0.93	63.2	-8.52	2	1.05	4 (inactive)
Oc1c(I)cc(I)c2cccnc12	–	17.6	-0.2	-12.4	1.04	24.2	78.2	–	0.108	–
CCCCOC(=O)c1ccc(N)cc1	–	10.7	0.73	12.6	0.92	7.84	19.2	2	0.439	0.75 (inactive)
Cc1cc(=O)n(-c2ccccc2)n1C	–	22	1.07	2.73	1.13	22.2	-12.9	2	1.35	27 (inactive)
Cn1c(=O)c2c(ncn2CC(O)CO)n(C)c1=O (configuration not stated)	–	-0.09	1.08	-16.2	1.19	21.9	0	1	1.31	34 (inactive)
CC(=O)Oc1ccc(C(c2ccc(OC(C)=O)cc2)c2ccccn2)cc1	–	10.5	1.05	5.96	1.37	74.4	13	2	1.23	9.25 (inactive)
CCCCCCOc1ccccc1C(N)=O	–	0.61	0.45	-0.6	1.11	67.5	0.56	–	0.156	–
Nc1ccc(S(N)(=O)=O)cc1	–	-14.5	1.26	0.93	1.06	81.5	-2.33	2	1.25	5.08 (inactive)
CCC(Cc1c(I)cc(I)c(N)c1I)C(=O)O (configuration not stated)	–	-9.96	-1.24	-0.81	1.14	1.96	7.36	2	0.027	8.83 (inactive)
CCn1cc(C(=O)O)c(=O)c2cnc(N3CCNCC3)nc21	–	-5.14	1.35	5.83	0.98	72.4	-1.23	2	1.16	5.25 (inactive)
CC1(C)S[C@@H]2[C@H](NC(=O)[C@H](N)c3ccccc3)C(=O)N2[C@H]1C(=O)O	–	14.1	1.62	-3.83	1.35	80.3	-16.2	2	1.58	14.2 (inactive)
Oc1ccc(Cl)c2cccnc12	–	19.1	-0.02	-0.67	0.81	63.5	42.4	–	0.0533	–
CCN(CC)CCOc1ccc(/C(=C(\Cl)c2ccccc2)c2ccccc2)cc1	–	-2.8	-0.01	11.2	4.67	46.5	-0.41	–	0.524	–
O=C(O)c1ccccc1OP(=O)(O)O	–	6.6	0.8	-8.86	1.13	61	-7.63	2	0.8	6.17 (inactive)
Nc1nc(=S)c2[nH]cnc2[nH]1	–	7.19	1.07	-10.2	0.96	83.1	-1.16	–	1.86	–
Nc1ccc(S(=O)(=O)Nc2cnc3ccccc3n2)cc1	–	26.1	1.42	9.63	1.1	22.7	6.13	2	1.52	3.75 (inactive)
Cc1c(NC(C)C)c(=O)n(-c2ccccc2)n1C	–	6.61	1.54	-6.83	1.16	13.7	28.4	2	1.14	7.42 (inactive)
CN(Cc1cc(Br)cc(Br)c1N)C1CCCCC1	–	50	1.59	-1.24	1.12	80.3	-11.2	–	1.07	–

— PubChem BioAssay
